Pf growth 96h: P. falciparum growth inhibition at 96 hour, primary screen for plastid delayed-death inhibitors | P. falciparum luciferase reporter growth, 96 h | Potency, µM (highest dose often 28.7 µM), actives largely listed as inhibitors | actives 6.9% (n = 320,000); active = well fitted inhibition curve with a large enough effect; inconclusive = small, poorly fitted or top-dose-only effect, or another doubt; inactive = no such curve, though single readings can be large or run the other way
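Infected RBCs, 2% Hct / 0.05% parasitemia final; luciferase-reporter P. falciparum; cpd 96 h, 37 C, 5% CO2; luciferase detection reagent; luminescence.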
Pf growth 48h: P. falciparum growth inhibition at 48 hours (one generation); P. falciparum luciferase growth in erythrocytes, 48 h; Potency, µM (top dose mostly 28.7 µM), usual class: inhibitors; actives 5.9% (n = 310,000); active = well fitted inhibition curve with a large enough effect; inconclusive = small, poorly fitted or top-dose-only effect, or another doubt; inactive = no such curve, though single readings can be large or run the other way
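In quantitative HTS format, infected erythrocytes bearing luciferase-reporter parasites were treated for a single generation at 37 C. Luminescence after adding detection reagent served as the growth measure.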
NS1 function inh: inhibitors of influenza NS1 protein function; AID 2326; actives 0.4% (n = 270,000); Potency, µM (series often up to 46.1 µM); note: actives are rising curves; nearly all actives have a fitted effect of over 50% in size
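OD600 was taken as the measure of yeast growth restored by compound in an NS1-expressing S. cerevisiae strain. Cells had been washed out of glucose medium and diluted 1:100 into galactose -URA medium, pH 6.0.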
SARS PLP yeast: inhibitors of SARS-CoV papain-like protease in yeast | AID 485353 | actives 0.19% (n = 330,000) | Potency, µM (top dose mostly 32.9 µM), usual class: activators | S. cerevisiae expressing SARS-CoV PLpro, growth rescue; note: nearly all actives have a fitted effect of over 55% in size
Shiga inhibitor: inhibitors of Shiga toxin in Vero cells. Vero cells, Shiga toxin protein synthesis inhibition reporter. inhibition, % at 38.7 µM. actives 9.2% (n = 290,000); in the data active = inhibition mostly above about 28%, no sharp cut-off; inactive = mostly below about 43%
Cycloheximide cs: counter-screen for Shiga toxin inhibitors: cycloheximide protein synthesis inhibition. actives 12% (n = 300,000). max response, %. cell reporter, cycloheximide protein synthesis inhibition counterscreen. AID 2314; in the data active = max response mostly above about 13%, no sharp cut-off; inactive = mostly below about 14%; note: read at 38.3 µM for the half of the compounds with a filed dose
Large screens that a line does not name were inactive. Most compounds without a hit are left out; they make up all but 21% or so of the library. Unless noted, calls come from the whole dose curve.

Cc1ccc(-c2sc(-c3ccccc3)nc2CC(=O)Nc2ccccc2F)cc1	Pf growth 48h inconclusive
c1ccc2c(c1)ccc1ncccc12	none (no result: NS1 function inh)
COc1ccccc1C/C(N)=N/OC(=O)/C=C/c1ccccc1	Pf growth 96h inconclusive, Pf growth 48h inconclusive, Shiga inhibitor 53, Cycloheximide cs 22 (no result: NS1 function inh)
COc1ccc(C(=O)/C(=C/N(C)C)S(=O)(=O)c2ccccc2)cc1	Shiga inhibitor 61, Cycloheximide cs 27
CC(C)(C)C1CCC(C(=O)Nc2nccs2)CC1 (stereo unspecified)	Pf growth 96h inconclusive, Shiga inhibitor 47.1
C=CCOC(=O)/C(=C/c1cccnc1)NC(=O)c1ccccc1	none
Cc1ccc(C(=O)NCc2ccco2)cc1S(=O)(=O)N1CCCC1	Pf growth 48h 12µM
S=C(NCc1ccccn1)Nc1ccccc1	none
CCOC(=O)c1cc(-c2ccc(C)o2)n[nH]1	none (no result: Pf growth 96h)
Cc1cc(OCC(=O)NNC(=O)c2cnccn2)cc(C)c1Cl	Pf growth 96h 11.7µM, Pf growth 48h inconclusive
CCOC(=O)c1sc(Nc2nc3c(OC)cccc3s2)nc1C	Shiga inhibitor 81, Cycloheximide cs 50
CC(=O)c1sc(NC(=O)c2c(F)cccc2F)nc1C	NS1 function inh inconclusive (no result: Pf growth 96h)
O=C(Nc1cccc(Cl)c1N1CCOCC1)c1ccc(Br)o1	none
O=C(NC1CCCC1)C(c1ccc(Cl)cc1)N1CCc2ccccc21 (stereo unspecified)	Pf growth 96h 5.86µM (no result: Pf growth 48h)
COc1cccc(C(=O)Nc2cnc(NC(=O)c3ccco3)cc2C)c1	Pf growth 96h 5.22µM, Shiga inhibitor 46.6, Cycloheximide cs 16.2
CCN(CC(=O)NCc1ccc(Cl)cc1)C(=O)COc1cccc(C(F)(F)F)c1	none (no result: NS1 function inh, Shiga inhibitor, Cycloheximide cs)
CCCCNCCOCCOc1ccc(C)cc1[N+](=O)[O-]	Pf growth 96h inconclusive
CCCCn1c(=N)n(CC(O)COc2cccc(C)c2)c2ccccc21 (stereo unspecified)	Pf growth 96h inconclusive, Pf growth 48h 7.4µM
CC(=O)c1ccc(NC(=S)NCCc2ccccn2)cc1	Shiga inhibitor 21, Cycloheximide cs 43
CC(C(=O)N1CCCC1)N1CCN(S(=O)(=O)c2ccc(C(C)(C)C)cc2)CC1 (stereo unspecified)	Pf growth 96h 0.465µM, Pf growth 48h 0.828µM (no result: NS1 function inh, Shiga inhibitor, Cycloheximide cs)
CCOC(=O)CCc1c(C)c2ccc(O)cc2oc1=O	Pf growth 96h inconclusive, Cycloheximide cs 13.2
CC(C)COC(=O)c1ccc2c(c1O)C(=O)c1ccccc1C2=O	Shiga inhibitor 66, Cycloheximide cs 34 (no result: Pf growth 96h)
Cc1ccc(CNc2ncnc3cc(Cl)ccc23)cc1	Pf growth 96h inconclusive, Pf growth 48h inconclusive
CCSc1nn2c(=O)c3ccccc3nc2s1	Shiga inhibitor 85.4, Cycloheximide cs 47.6 (no result: Pf growth 48h)
CC(=O)OCON[N+]([O-])=NC1CCCCC1	none (no result: Pf growth 96h, Pf growth 48h, NS1 function inh, SARS PLP yeast)
CCOC(=O)c1sc(NC(=O)CN2CCN(c3ccccc3)CC2)nc1C	Pf growth 96h inconclusive
COc1ccccc1-n1cc(C(=O)NCC(=O)N2CCN(c3ccccn3)CC2)c2ccccc2c1=O	Cycloheximide cs 16
Clc1ccc(-c2csc(N3CCOCC3)n2)cc1	Shiga inhibitor 56, Cycloheximide cs 47 (no result: NS1 function inh)
COc1cc2c(cc1OC)C(C)N(C(=O)c1sc(-c3cnccn3)nc1C)CC2 (stereo unspecified)	Pf growth 96h inconclusive, Pf growth 48h inconclusive
COc1cccc(-c2noc(CCC(=O)NCC3CCCO3)n2)c1 (stereo unspecified)	none (no result: NS1 function inh)
O=C(CCNc1ccc(Cl)cc1)c1cccs1	Pf growth 96h inconclusive, Shiga inhibitor 42.2, Cycloheximide cs 32.3
CCOC(=O)N1CCN(C(=O)Cc2ccc(-n3c(=O)[nH]c4ccccc4c3=O)cc2)CC1	Pf growth 96h 9.28µM
CCN1CCCC1CNC(=S)Nc1ccc(C(C)=O)cc1 (stereo unspecified)	Pf growth 48h 14.7µM (no result: NS1 function inh)
COc1cc2ncnc(Nc3cccc(Cl)c3)c2cc1OC	none (no result: Pf growth 96h, Pf growth 48h)
O=C(CNC(=O)c1ccccc1F)OCc1nc2ccccc2s1	Shiga inhibitor 67 (no result: NS1 function inh)
Cc1c(Cl)cnc(NC(=O)CSc2nncs2)c1Cl	none
Cc1nnc2sc(SCC(=O)Nc3ccc(Cl)cc3)nn2c1=O	Pf growth 96h inconclusive, Pf growth 48h inconclusive
COc1cc(NC(=O)c2cc(-c3ccc(C)cc3)on2)cc(OC)c1OC	Cycloheximide cs 11 (no result: Shiga inhibitor)
Cc1cc(C)c(NC(=O)/C(=C/c2ccccc2)c2ccccc2)c(C)c1	Pf growth 48h 4.1µM
CCc1cccc(C)c1NC(=O)COC(=O)c1cc([N+](=O)[O-])ccc1N1CCOCC1	Pf growth 48h inconclusive (no result: NS1 function inh, Shiga inhibitor, Cycloheximide cs)
NNc1nc2sc3c(c2c(=O)n1C1CCCCC1)CCN(Cc1ccccc1)C3	Pf growth 96h 1.17µM, Pf growth 48h inconclusive
COc1ccc(NC(=O)O/N=C/c2ccncc2)cc1	Shiga inhibitor 43 (no result: NS1 function inh)
O=C(CSc1nnc(-c2ccccc2)o1)N1CCCCC1	Pf growth 96h inconclusive, Shiga inhibitor 90.2, Cycloheximide cs 18.0
Cc1ccc(Cn2cnc3c(cnn3-c3ccc(F)cc3)c2=O)cc1	none (no result: NS1 function inh)
CCOc1ccc(C(NC(C)=O)c2ccc(OC)c(OC)c2)cc1 (stereo unspecified)	Pf growth 96h 1.47µM
O=C(CNc1ccccc1C(=O)O)c1ccccc1	Cycloheximide cs 18
Cc1cc(C(=S)N2CCOCC2)c(C)n1-c1ccc(F)cc1	Pf growth 48h inconclusive
O=C(C1CCCN(Cc2cccnc2)C1)N1CCCCC1 (stereo unspecified)	Pf growth 96h inconclusive, Cycloheximide cs 22
Nc1nc2c(s1)CC(c1ccccc1)CC2 (stereo unspecified)	Pf growth 96h 5.22µM
O=C(CCc1c[nH]c2ccccc12)NCc1ccncc1	none
COc1ccc(-c2csc(/C(C#N)=C\c3ccc(O)c([N+](=O)[O-])c3)n2)cc1OC	Pf growth 96h inconclusive, Pf growth 48h 8.3µM
CCn1cc(C(=O)N2CCN(c3ccc(C(C)=O)cc3)CC2)c2cc(OC)c(OC)cc2c1=O	Pf growth 96h inconclusive, Pf growth 48h inconclusive (no result: NS1 function inh)
Nc1c2c(nc3c1CCC3)CCCC2	Pf growth 96h 3.8µM, Pf growth 48h 4.8µM (no result: NS1 function inh)
O=C1C=C(Nc2ccccc2)c2ccccc2C1=O	Pf growth 48h inconclusive
O=c1cc(-c2ccccc2Cl)oc2c([N+](=O)[O-])ccc(O)c12	none (no result: Pf growth 96h, Pf growth 48h, NS1 function inh, SARS PLP yeast)
COc1ccc(N2CCN(C(=O)c3ccc(CNc4c(N5CCOCC5)c(=O)c4=O)cc3)CC2)cc1	Pf growth 48h inconclusive
CCOC(=O)C1=C(C(F)(F)F)Nc2ncnn2C1c1cc(OC)ccc1OC (stereo unspecified)	none

Bioassay records deposited in PubChem by National Center for Advancing Translational Sciences (NCATS).
